Bioassay records as filed in PubChem BioAssay.
TLR9-MyD88 inh: TLR9-MyD88 interaction inhibition; CHO BLA complementation TLR9-MyD88, CCF4 FRET ratio; inhibition, % at 4.98 µM; 0.21% of 340,000 active;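 active = inhibition above the mean over all tested compounds plus 3 SD, cut at about 21% in these data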
TMEM16A act: mouse TMEM16A channel activation, primary screen | AID 623877 | B-score at 10 µM | 0.3% of 340,000 active | HEK293 TMEM16A/YFP-H148Q/I152L, iodide quench fluorescence; active compounds read low;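 active = fluorescence-ratio B-score plate-corrected deviation score at least 3 library SD below zero, with starting fluorescence score within 5 deviations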;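 note: channel opened by trigger with iodide after compound preincubation; score built on the fluorescence ratio of max minus min over baseline; more negative score means more quench and so TMEM16A activation or potentiation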
GRK2 inh: blocks RNA aptamer binding to human GRK2; 0.59% of 330,000 active; bead flow cytometry, FAM-aptamer displacement from GRK2; inhibition of aptamer binding, % at 10 µM;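 active = inhibition of aptamer binding above 40%, roughly 3 SD of noise, on plates passing a quality check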;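 note: median bead fluorescence of bound FAM aptamer so fluorescent compounds give negative values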
TLR4-MyD88 BLA: blocks binding of human TLR4 to MyD88. inhibition, % at 8.4 µM. HeLa CL3-4 TLR4/MyD88 BLA complementation, FRET ratio. 0.18% of 200,000 active. O00206+Q99836; in the data active = inhibition above about 25%
NOD2 RIPK2 PPI: inhibitors of human NOD2-RIPK2 interaction | O43353 | 0.38% of 360,000 active | inhibition, % at 4.98 µM | CHO BLA complementation NOD2-RIPK2, CCF4 ratio; in the data active = inhibition above about 21%
ANO1 block: blocks the mouse calcium-activated chloride channel TMEM16A. Q8BHY3. HEK293 TMEM16A/YFP iodide influx fluorescence, ionomycin. normalized B-score (activity score, 25-100; higher = stronger inhibition) at 10 µM. 1.2% of 310,000 active;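 active = ratio plate-corrected score three or more library SD toward inhibition, starting fluorescence score within five deviations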;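 note: score derived from kinetic fluorescence span divided by baseline fluorescence per well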
GRK2 inh confirm: human GRK2 inhibition confirmation, cherry pick 1. shares compounds with GRK2 inh. bead-bound GRK2, FAM-aptamer displacement, flow cytometry. AID 504451. aptamer displacement, % at 10 µM. 4% of 2,000 active;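 active = aptamer displacement above 40%, near three times the noise of non-fluorescent compounds, on plates passing quality checks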;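 note: negative values mostly reflect intrinsic compound fluorescence rather than true enhancement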
Aptamer quench SP: aptamer fluorescence quenching in GRK2 counter-screen. shares compounds with GRK2 inh. Carboxyfluorescein RNA aptamer on beads, flow cytometry quenching; active compounds read low. fluorescence response (% of DMSO), % at 10 µM. 2,000 tested, under 10 active. AID 504580;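 active = compounds that quench the bead-bound fluorescent RNA probe, cutting fluorescence to under half of the solvent control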;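 note: counterscreen run without GRK2 so only probe quenching by compound is measured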
GRK2 CP2: human GRK2 inhibition confirmation, cherry pick 2; shares compounds with GRK2 inh; bead-bound GRK2, FAM-aptamer displacement, flow cytometry; inhibition of aptamer binding, % at 10 µM; 360 tested, under 10 active; AID 504782;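 active = inhibition of aptamer binding above 40%, about triple the noise seen with nonglowing compounds, on plates passing quality control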;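 note: negative values mostly come from compounds that fluoresce themselves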
Aptamer quench 2: counter-screen for GRK2 aptamer inhibitors: fluorescent aptamer quenchers; AID 504819; shares compounds with GRK2 inh; Streptavidin beads, FAM-RNA aptamer fluorescence quenching, flow cytometry; 25 tested, under 10 active; change in fluorescence (kMESF span), kMESF (no concentration beside the values);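 active = compounds quenching the bead-bound labeled aptamer, with fluorescence dropping by more than 37 kMESF over the dose range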
FAM quench SP: quenches fluorescent RNA aptamer, GRK2 hit artifact; shares compounds with GRK2 inh; carboxyfluorescein RNA aptamer beads, flow cytometry quenching; active compounds read low; fluorescence response vs DMSO, % at 10 µM; 360 tested, under 10 active;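 active = response vs DMSO under 50%, meaning signal dropped by over half, treated as fluorescence quencher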;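 note: labelled aptamer on streptavidin beads without GRK2 as a quench counter-screen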
FAM quench DR: aptamer fluorescence quenching in GRK2 powder counter-screen. shares compounds with GRK2 inh. Bead-bound FAM RNA aptamer fluorescence quenching, flow cytometry; active compounds read low. fluorescence ratio to DMSO, % at 11.1 µM. 35 tested, under 10 active. AID 588496;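 active = compounds that dim the fluorescent label, raw bead signal shifting by over 33 units between lowest and highest dose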
A number is an active result; – = inactive; · = not tested or not shown. Hits are enriched below; roughly 2.2% of the tested compounds scored in any of these assays.

SMILES	TLR9-MyD88 inh	TMEM16A act	GRK2 inh	TLR4-MyD88 BLA	NOD2 RIPK2 PPI	ANO1 block	GRK2 inh confirm	Aptamer quench SP	others
O=C(NCc1ccccc1)c1cccc(NC(=O)C2CCCC2)c1	–	·	·	·	–	·	–	–
O=C(NCc1ccco1)c1cnn2c1NC(c1ccccc1)CC2C(F)(F)F (stereo unspecified)	–	–	–	–	–	–	·	·
Cc1nc(SCC(=O)O)c(C#N)c2c1CCCC2	–	–	82	·	–	–	–	–
COc1ccc(N(C(=O)CNC(=O)c2ccco2)C(C(=O)NC2CCCC2)c2ccncc2)cc1 (stereo unspecified)	–	–	–	–	–	–	·	·
CCC(C)Sc1cccc(-c2nc3ccc(C)cn3c2NC2CCCCC2)c1 (stereo unspecified)	–	–	–	·	–	–	·	·
O=C(c1ccco1)N1CCN(Cc2nc3cc(Cl)ccc3c(=O)[nH]2)CC1	–	–	–	–	–	–	·	·	GRK2 CP2=–;FAM quench SP=–
Oc1c(Br)cc(/C=N/n2c(-c3ccccc3)n[nH]c2=S)c(O)c1Br	–	–	–	·	–	–	·	·
CC1CCN(CCOCCOc2ccccc2Br)CC1	–	–	95	–	–	–	–	–
O=C(Cn1cc(C(=O)c2cccs2)c2ccccc21)NCc1ccc2c(c1)OCO2	–	–	69	–	–	–	–	–
Cc1cc2cc(CNC(=O)Nc3ccc(Cl)c(Cl)c3)ccc2n1C	–	–	–	–	–	–	–	–
COC(=O)[C@@]12C[C@@H](CC(=O)N3CCC(c4ccccc4)CC3)C(=O)N(Cc3cccc4ccccc34)C1=CCC(C)(C)C2	·	·	·	·	–	·	·	·
CC1CCCCC1NC(=O)C1CCN(S(=O)(=O)N2CCOCC2)CC1 (stereo unspecified)	–	–	–	–	–	–	·	·
COc1cc(OC)cc(C(=O)NCc2ccc3c(c2)cc(C)n3C)c1	–	–	82.0	–	–	–	–	–
COc1ccc([C@H]2C[C@H](O)[C@@H](n3cc(COC(=O)c4ccccc4)nn3)CN2CC2CCCCC2)cc1	–	·	·	·	–	·	·	·
CCCC(=O)Nc1ccc2c(c1)nc(CCNC(=O)c1ccccc1)n2C	–	–	–	–	–	–	–	–
CC(=O)c1cccc(NC(=O)c2cnn(-c3ccccc3)c2C)c1	–	–	–	·	–	–	–	–
O=C1C=C(NCc2ccco2)CC(c2ccc(Cl)cc2)C1 (stereo unspecified)	–	–	86	–	–	–	–	–
O=C(NC1CC1)C(=O)c1c[nH]c2ccccc12	–	–	–	·	–	–	·	·
Cc1nn(-c2ccccc2)c2c1C(=O)N(Cc1ccccc1)C(=O)C(C)(C)C2	–	–	44	–	–	–	–	–
O=C1NCCN(Cc2ccc(F)cc2)C1CC(=O)N1CC=C(c2ccccc2)CC1 (stereo unspecified)	–	–	–	·	–	–	·	·
CCOc1ccc(N2C(=O)CC(Sc3nc(CC(C)C)ccc3C#N)C2=O)cc1 (stereo unspecified)	–	–	–	–	–	–	·	·
Cc1ccccc1-c1nc(CN2CCCC(C(=O)NCc3cccnc3)C2)c(C)o1 (stereo unspecified)	–	–	–	–	–	–	–	–
O=[N+]([O-])c1ccc(NN=Cc2ccc(O)cc2)nc1	–	–	·	·	–	·	·	·
O=C(O)C[C@H]1c2cc(C(F)(F)F)ccc2S(=O)(=O)N1C1CCCC1	–	–	–	·	–	–	·	·
CCCCCOc1ccc(C(=O)Nc2ccc(N3CCOCC3)cc2N2CCOCC2)cc1	–	–	–	·	–	·	·	·
SMILES	TLR9-MyD88 inh	TMEM16A act	GRK2 inh	TLR4-MyD88 BLA	NOD2 RIPK2 PPI	ANO1 block	GRK2 inh confirm	Aptamer quench SP	others
O=C(CCS(=O)(=O)c1ccc(Br)cc1)Nc1ccc(Br)cc1F	–	–	70	–	–	–	·	·	GRK2 CP2=–;Aptamer quench 2=–;FAM quench SP=–;FAM quench DR=–
CCc1ccccc1NC(=O)CN(c1ccc(OC)cc1OC)S(=O)(=O)c1ccccc1	–	–	–	·	–	–	·	·
Oc1ccccc1-c1cc(C(F)(F)C(F)F)nc(-c2ccccc2)n1	–	–	–	–	–	–	·	·
Cc1ccc(NC(=O)c2noc3c2CCCCC3)cc1C	–	–	100	–	–	–	–	–
C[C@H]1CN([C@@H](C)CO)C(=O)CCCn2cc(nn2)CO[C@@H]1CN(C)S(C)(=O)=O	–	·	·	·	–	·	·	·
O=C(CCS(=O)(=O)c1ccc(Br)cc1)Nc1ccccn1	–	–	–	–	–	–	–	–
Cc1ccc2cc(CN(Cc3nnnn3Cc3ccco3)CC3CCCO3)c(=O)[nH]c2c1C (stereo unspecified)	–	–	64	–	–	–	–	–
Cc1noc(C)c1CSCC(=O)Oc1ccc(N(C)S(=O)(=O)c2ccc(Cl)cc2)cc1	–	–	–	·	–	–	·	·
Cc1ccc(S(=O)(=O)Nc2cccc(C(=O)N3CCC(C(N)=O)CC3)c2)cc1	–	–	61	·	–	·	–	–
NC(CO)C(O)c1ccc([N+](=O)[O-])cc1 (stereo unspecified)	–	–	98	–	–	–	–	–
N#Cc1ccccc1S(=O)(=O)N1CCN(CC(O)COc2ccccc2F)CC1 (stereo unspecified)	–	–	54	·	–	–	–	–
Cn1c(-c2ccccc2)c(Sc2ccccc2)c2cc(-c3ccc4[nH]ccc4c3)ccc21	·	·	·	·	–	·	·	·
Cc1ccc(O)c(NC(=O)CSc2ccc(Cl)cc2)c1	–	–	–	–	–	–	·	·
CCOc1ccc(OCC)c(S(=O)(=O)NCc2ccccc2)c1	–	–	42	·	–	–	–	–
Cc1ccccc1NC(=O)C1C2CCCCC21 (stereo unspecified)	–	–	–	·	–	–	·	·
Cc1nc2ccccc2c(=O)n1NC(=O)c1cccc([N+](=O)[O-])c1	–	–	98	–	–	–	–	–
CC1(c2ccc(OC(F)F)cc2)NC(=O)N(CC(=O)Nc2cccc(S(N)(=O)=O)c2)C1=O (stereo unspecified)	–	–	–	·	–	–	·	·
